This is one part of the list. How many sequences the whole screen found active is unknown.
B1: HC841 (peptide)
chain: CANIEEVALSAGNASASA
B2: FS-527 (peptide)
chain: CAFYLRRRRRAGNASASA
B3: FS-1881 (peptide)
chain: CAIKKRFQTTAGNASASA
B4: FS-33 (peptide)
chain: CAIKKRRRRRAGNASASA
B5: HC342 (peptide)
chain: CASMVGNWAKAGNASASA
B6: HC2494 (peptide)
chain: CASKPCSAHLAGNASASA
B7: FS-1297 (peptide)
chain: CAACPRRARGAGNASASA
B8: FS-400 (peptide)
chain: CAARARLGRQAGNASASA
B9: FS-1185 (peptide)
chain: CAARARLPRDAGNASASA
B10: FS-978 (peptide)
chain: CAARGRGGRDAGNASASA
B11: FS-1098 (peptide)
chain: CATRARLSRPAGNASASA
B12: FS-301 (peptide)
chain: CASQARLGRIAGNASASA
B13: FS-1585 (peptide)
chain: CAARPRRARQAGNASASA
B14: HC437 (peptide)
chain: CATWMNSTGFAGNASASA
B15: HC1931 (peptide)
chain: CATTPCSGSDAGNASASA
B16: FS-1070 (peptide)
chain: CARPSRKRRSAGNASASA
B17: FS-2055 (peptide)
chain: CARPKRCPRSAGNASASA
B18: FS-2578 (peptide)
chain: CARPKRLDSAAGNASASA
B19: HC914 (peptide)
chain: CARPSGMFDSAGNASASA
B20: FS-1157 (peptide)
chain: CARHIRKRRSAGNASASA
B21: FS-2579 (peptide)
chain: CARPKRYFTIAGNASASA
B22: FS-2054 (peptide)
chain: CARPKRADTFAGNASASA
B23: HC2545 (peptide)
chain: CASTPCSALLAGNASASA
B24: HC1565 (peptide)
chain: CATTPLARAAAGNASASA
B25: HC604 (peptide)
chain: CADITKLLLAAGNASASA
B26: FS-649 (peptide)
chain: CAEISRKRRSAGNASASA
B27: HC1559 (peptide)
chain: CAAGKRVYYLAGNASASA
B28: FS-425 (peptide)
chain: CAGERRKRRSAGNASASA
B29: FS-659 (peptide)
chain: CAGSHMKRRSAGNASASA
B30: FS-1299 (peptide)
chain: CAAGKRKRRSAGNASASA
B31: FS-230 (peptide)
chain: CAEFERRWRSAGNASASA
B32: FS-21 (peptide)
chain: CAEIKRKWRSAGNASASA
B33: HC2343 (peptide)
chain: CAEVACHRPSAGNASASA
B34: HC451 (peptide)
chain: CACPTDCFRKAGNASASA
B35: HC571 (peptide)
chain: CAVVLVGLMAAGNASASA
B36: HC1607 (peptide)
chain: CASLHSYSPGAGNASASA
B37: FS-3118 (peptide)
chain: CARVKKSVEVAGNASASA
B38: HC874 (peptide)
chain: CAPTSGDVVVAGNASASA
B39: HC415 (peptide)
chain: CAFTPSPVVVAGNASASA
B40: HC2153 (peptide)
chain: CARVVTSTWVAGNASASA
B41: HC1324 (peptide)
chain: CAPRKKRTVVAGNASASA
B42: DV4 (peptide)
chain: CARKKRSVVVAGNASASA
B43: FS-2840 (peptide)
chain: CARVKRSVVVAGNASASA
B44: FS-2327 (peptide)
chain: CARCRRCVVVAGNASASA
B45: HC2230 (peptide)
chain: CAEVVTSTVVAGNASASA
B46: HC2198 (peptide)
chain: CAEVTTSTWVAGNASASA

Biological target: furin, P09958
Sequence (P09958 whole entry): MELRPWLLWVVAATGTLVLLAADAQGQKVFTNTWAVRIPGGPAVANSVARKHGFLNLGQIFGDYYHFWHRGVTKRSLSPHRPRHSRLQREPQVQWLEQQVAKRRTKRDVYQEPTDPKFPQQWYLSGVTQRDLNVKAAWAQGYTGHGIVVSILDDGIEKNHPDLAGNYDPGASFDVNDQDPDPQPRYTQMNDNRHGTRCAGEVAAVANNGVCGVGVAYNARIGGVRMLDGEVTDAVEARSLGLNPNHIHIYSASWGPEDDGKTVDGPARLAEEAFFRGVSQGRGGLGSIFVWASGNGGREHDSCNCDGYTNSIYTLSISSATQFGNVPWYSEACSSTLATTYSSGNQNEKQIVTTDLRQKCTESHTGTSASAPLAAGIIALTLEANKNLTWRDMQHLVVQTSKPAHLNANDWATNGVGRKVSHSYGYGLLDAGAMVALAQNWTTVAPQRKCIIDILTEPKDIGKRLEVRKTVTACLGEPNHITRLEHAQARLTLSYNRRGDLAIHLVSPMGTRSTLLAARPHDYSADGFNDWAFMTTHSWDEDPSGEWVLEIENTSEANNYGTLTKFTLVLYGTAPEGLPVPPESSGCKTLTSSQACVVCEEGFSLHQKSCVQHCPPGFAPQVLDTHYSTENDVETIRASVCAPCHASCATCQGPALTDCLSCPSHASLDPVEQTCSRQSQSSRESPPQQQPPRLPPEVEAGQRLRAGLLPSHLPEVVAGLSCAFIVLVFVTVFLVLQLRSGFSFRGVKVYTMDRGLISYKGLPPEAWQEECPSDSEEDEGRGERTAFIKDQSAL
Experiment: furin cleavage Z-score vs untreated control; higher = more cleavage, active = 3.5 or more, inactive = 1 or less, 8 variable residues between constant flanks
Summary of the method: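 The cleavage Z-score was derived for purified furin acting on 8-mer peptides held on magnetic beads and fused to a cDNA oligonucleotide. Digests lasted 7.5, 15 or 30 min at 1:10 enzyme:substrate in 50 mM HEPES pH 7.5 with CaCl2 and NaCl. Sequencing counts of released DNA, log-transformed against furin-free reactions, were lowess-adjusted and scaled by median absolute deviation.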

Row | Sequence | furin cleavage Z-score (7.5 min) | furin cleavage Z-score (15 min) | furin cleavage Z-score (30 min)
1 | B1 | 0.342 (inactive) | 0.83 (inactive) | -1.19 (inactive)
2 | B2 | 2.84 | 3.02 | 3.78 (active)
3 | B3 | -0.863 (inactive) | -1.06 (inactive) | -0.368 (inactive)
4 | B4 | 7.42 (active) | 7.44 (active) | 6.1 (active)
5 | B5 | 1.34 | 0.0553 (inactive) | 0.702 (inactive)
6 | B6 | 1.46 | 0.933 (inactive) | 0.45 (inactive)
7 | B7 | -0.34 (inactive) | -0.615 (inactive) | -0.259 (inactive)
8 | B8 | 5.77 (active) | 6.39 (active) | 5.75 (active)
9 | B9 | 9.09 (active) | 9.62 (active) | 6.75 (active)
10 | B10 | 0.0621 (inactive) | -0.261 (inactive) | -0.608 (inactive)
11 | B11 | -0.0765 (inactive) | -0.0832 (inactive) | -0.467 (inactive)
12 | B12 | -1.06 (inactive) | -0.739 (inactive) | -0.311 (inactive)
13 | B13 | 9.65 (active) | 12 (active) | 7.48 (active)
14 | B14 | 0.658 (inactive) | 2.27 | -0.141 (inactive)
15 | B15 | -0.759 (inactive) | -0.942 (inactive) | -0.913 (inactive)
16 | B16 | 12.8 (active) | 11.6 (active) | 9.65 (active)
17 | B17 | 7.03 (active) | 6.47 (active) | 5.65 (active)
18 | B18 | -0.648 (inactive) | -0.15 (inactive) | 0.332 (inactive)
19 | B19 | -0.826 (inactive) | -0.415 (inactive) | -0.285 (inactive)
20 | B20 | 13.5 (active) | 13.3 (active) | 9.11 (active)
21 | B21 | -0.409 (inactive) | -0.643 (inactive) | -0.0555 (inactive)
22 | B22 | 5.65 (active) | 7.21 (active) | 7.85 (active)
23 | B23 | 0.599 (inactive) | 1.06 | 0.284 (inactive)

Row | Sequence | furin cleavage Z-score (7.5 min) | furin cleavage Z-score (15 min) | furin cleavage Z-score (30 min)
24 | B24 | -0.63 (inactive) | 1.08 | -0.687 (inactive)
25 | B25 | -1.43 (inactive) | 0.163 (inactive) | 0.0126 (inactive)
26 | B26 | 10.9 (active) | 9.94 (active) | 7.56 (active)
27 | B27 | -0.901 (inactive) | 0.829 (inactive) | -0.892 (inactive)
28 | B28 | 14.4 (active) | 13.6 (active) | 11 (active)
29 | B29 | -0.564 (inactive) | 0.785 (inactive) | 1.98
30 | B30 | 12.8 (active) | 14.7 (active) | 10.5 (active)
31 | B31 | -1.8 (inactive) | -0.415 (inactive) | 0.059 (inactive)
32 | B32 | 2.15 | 3.65 (active) | 5.04 (active)
33 | B33 | 0.99 (inactive) | 0.762 (inactive) | 1.27
34 | B34 | 0.183 (inactive) | -0.762 (inactive) | -0.961 (inactive)
35 | B35 | -0.371 (inactive) | 0.0646 (inactive) | -0.205 (inactive)
36 | B36 | -1.22 (inactive) | 0.427 (inactive) | 0.0666 (inactive)
37 | B37 | 4.33 (active) | 7.31 (active) | 8.17 (active)
38 | B38 | -0.612 (inactive) | 0.813 (inactive) | -0.497 (inactive)
39 | B39 | -0.406 (inactive) | -0.269 (inactive) | -0.296 (inactive)
40 | B40 | 1.81 | 1.03 | 0.0503 (inactive)
41 | B41 | 11.4 (active) | 13.7 (active) | 11.3 (active)
42 | B42 | 9.41 (active) | 10.1 (active) | 9.47 (active)
43 | B43 | 8.15 (active) | 9.71 (active) | 8.81 (active)
44 | B44 | -0.669 (inactive) | 0.654 (inactive) | 1.36
45 | B45 | -0.163 (inactive) | -0.129 (inactive) | -0.367 (inactive)
46 | B46 | -0.604 (inactive) | 0.139 (inactive) | -0.711 (inactive)

— the supplement of paper PMC3545927
